# High-throughput results as filed in PubChem BioAssay.
# This is one part of a sample in which hits are shown more often than they occur.
# miR-122 inh: activators of miR-122 sensor in Huh7 cells; Huh7 psiCHECK-miR122 Renilla luciferase sensor, 48 h; activation, % at 12.5 µM; 0.14% of 340,000 active;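 active = mean activation of 30% or more, with every replicate also reaching 30%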;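 note: 0% = median of neutral control wells and 100% = median of positive control wells; higher luciferase signal means stronger suppression of miR-122 activity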
# * hit, by the source's call.
SMILES,miR-122 inh
C[C@@H]1CN([C@@H](C)CO)S(=O)(=O)c2ccc(-c3cncnc3)cc2O[C@H]1CN(C)C(=O)Cc1ccncc1,3
COCC(=O)N1[C@@H](CO)[C@@H]2c3ccccc3N(C(=O)c3cccnc3)C[C@@H]21,42*
COc1ccc(NC(=O)N(C)C[C@H]2Oc3ncc(C4=CCCC4)cc3C(=O)N([C@H](C)CO)C[C@@H]2C)cc1,5
Cc1ccc(-c2ccc3c(c2)O[C@H](CN(C)Cc2ccc(F)cc2)[C@@H](C)CN([C@H](C)CO)S3(=O)=O)cc1,-98
C[C@H](CO)N1C[C@H](C)[C@@H](CN(C)Cc2ccc(C(F)(F)F)cc2)Oc2c(cccc2N(C)C)C1=O,-98
COCC(=O)N(C)C[C@H]1Oc2ncc(/C=C/c3ccccc3)cc2C(=O)N([C@H](C)CO)C[C@H]1C,3
C[C@H]1CN([C@@H](C)CO)C(=O)c2cccc(NC(=O)c3ccncc3)c2O[C@@H]1CN(C)Cc1ccc(C(F)(F)F)cc1,-108
COc1cccc(-c2cnc3c(c2)C(=O)N([C@@H](C)CO)C[C@H](C)[C@H](CN(C)C(=O)Nc2ccccc2F)O3)c1,-9
C/C=C/c1cnc2c(c1)C(=O)N([C@H](C)CO)C[C@H](C)[C@H](CN(C)C(=O)Cc1cccnc1)O2,10
COc1ccc2[nH]c(C(=O)O)c(NS(=O)(=O)c3ccc(Cl)s3)c2c1,40*
COc1ccc(C#Cc2cnc3c(c2)C(=O)N([C@H](C)CO)C[C@H](C)[C@H](CN(C)CC2CCCC2)O3)cc1,12
COC1=CC(=O)C=C(OC)C1=O,57*
C[C@@H]1CN([C@@H](C)CO)S(=O)(=O)c2ccc(C#Cc3cccc(F)c3)cc2O[C@@H]1CN(C)C(=O)CN1CCOCC1,-3
COc1ccc(NC(=O)N(C)C[C@@H]2Oc3ncc(-c4cc5ccccc5o4)cc3C(=O)N([C@H](C)CO)C[C@@H]2C)cc1,8
C[C@H](O)C#Cc1ccc2c(c1)O[C@@H](CN(C)Cc1cncnc1)[C@@H](C)CN([C@H](C)CO)S2(=O)=O,4
COc1ccc(C(=O)N2C[C@H]3[C@@H](c4ccccc42)[C@@H](CO)N3C(=O)c2ccc(F)cc2)cc1,-92
CO[C@H]1CN(C)C(=O)c2cc(NC(=O)c3nc4ccccc4s3)ccc2OC[C@H](C)N(Cc2ccncc2)C[C@@H]1C,3
C[C@H](CO)N1C[C@H](C)[C@@H](CN(C)C(=O)C2CCC2)Oc2ncc(C#CC3CCCC3)cc2C1=O,-9
COc1ccccc1C#Cc1ccc2c(c1)O[C@H](CN(C)Cc1cncnc1)[C@H](C)CN([C@@H](C)CO)S2(=O)=O,-12
C[C@@H]1CN([C@@H](C)CO)S(=O)(=O)c2ccc(-c3ccc(F)cc3)cc2O[C@@H]1CN(C)C(=O)C1CCOCC1,11
CO[C@@H]1CN(C)C(=O)c2cc(NC(C)=O)ccc2OC[C@@H](C)N(C(=O)c2ccccc2)C[C@@H]1C,-3
COc1cccc(NC(=O)N(C)C[C@H]2Oc3ncc(C#Cc4cccnc4)cc3C(=O)N([C@H](C)CO)C[C@@H]2C)c1,-6
C[C@@H]1CN([C@H](C)CO)S(=O)(=O)c2ccc(C#CC3CCCC3)cc2O[C@@H]1CN(C)CC1CC1,-6
CCC(=O)N(C)C[C@@H]1Oc2ncc(C#Cc3ccc(OC)cc3)cc2C(=O)N([C@H](C)CO)C[C@H]1C,3
COCC(=O)N(C)C[C@H]1Oc2ncc(C#Cc3ccccc3OC)cc2C(=O)N([C@@H](C)CO)C[C@@H]1C,-2
SMILES,miR-122 inh
CCC(=O)N(C)C[C@H]1Oc2ncc(C#CC3(O)CCCC3)cc2C(=O)N([C@H](C)CO)C[C@@H]1C,-6
C[C@@H]1CN([C@H](C)CO)S(=O)(=O)c2ccc(C#Cc3ccncc3)cc2O[C@@H]1CN(C)C(=O)Nc1ccc2c(c1)OCO2,49*
CCN(CC)S(=O)(=O)c1cc(C(=O)N(C)CC(=O)Nc2ccc(Cl)cc2)ccc1Cl,-168
CCC(=O)N1C[C@H](C)[C@@H](OC)CN(C)C(=O)c2ccc(NS(C)(=O)=O)cc2OC[C@H]1C,0
COC(=O)c1ccc(NS(=O)(=O)c2cc(C)ccc2OC)cc1,-150
Cc1ccc(S(=O)(=O)N(C)C[C@H]2Oc3cc(-c4cccc(F)c4)ccc3S(=O)(=O)N([C@H](C)CO)C[C@H]2C)cc1,-12
COCC#Cc1ccc2c(c1)O[C@H](CN(C)C(C)=O)[C@@H](C)CN([C@H](C)CO)S2(=O)=O,-3
CCCNC(=O)N(C)C[C@@H]1Oc2ncc(-c3ccc(C(=O)N(C)C)cc3)cc2C(=O)N([C@@H](C)CO)C[C@@H]1C,1
C[C@H]1CN([C@@H](C)CO)C(=O)c2cc(C#CC3CC3)cnc2O[C@@H]1CN(C)Cc1ccncc1,0
CO[C@H]1CN(C)C(=O)c2cc(NC(=O)c3ccc(F)cc3)ccc2OC[C@@H](C)N(C)C[C@H]1C,-3
OCc1ccc(-c2nn(Cc3ccccc3)c3ccccc23)o1,54*
CCOC(=O)C1CCN(C(c2cccnc2)c2c(NC(=O)c3ccco3)sc(C)c2C)CC1 (configuration not stated),39*
COc1ccc(S(=O)(=O)Nc2cc3c4c(oc3c3ccccc23)CCCC4=O)cc1,-127
O=C(c1cc([N+](=O)[O-])ccc1N1CCOCC1)N1CCN(c2ccccc2)CC1,-90
O=C(Nc1nc2ccc(S(=O)(=O)N3CCCC3)cc2s1)C1CCCCC1,-130
Cc1ccc(S(=O)(=O)N(C)C[C@H]2Oc3cc(C#CC4CCCC4)ccc3S(=O)(=O)N([C@@H](C)CO)C[C@H]2C)cc1,-61
C[C@H](CO)N1C[C@H](C)[C@@H](CN(C)C(=O)CC2CC2)Oc2cc(-c3ccccc3)ccc2S1(=O)=O,-32
C/C=C/c1ccc2c(c1)O[C@H](CN(C)C(=O)c1cnccn1)[C@H](C)CN([C@H](C)CO)S2(=O)=O,33*
CN1C(=O)c2cc(NC(=O)c3ccc(C(F)(F)F)cc3)ccc2OC[C@H]2O[C@H](CC(=O)NC3Cc4ccccc4C3)CC[C@@H]21,63*
Cc1cc(C(=O)N/N=C/c2cc(Br)ccc2OC(=O)c2ccccc2)n[nH]1,32*
Cc1ccc(S(=O)(=O)N(C)C[C@@H]2Oc3ccc(NC(=O)Nc4ccc5c(c4)OCO5)cc3CC(=O)N([C@@H](C)CO)C[C@@H]2C)cc1,-113
COc1ccccc1-c1ccc2c(c1)O[C@H](CN(C)S(=O)(=O)c1ccccc1)[C@H](C)CN([C@@H](C)CO)S2(=O)=O,-17
CCCNC(=O)N(C)C[C@@H]1Oc2ncc(/C=C/c3ccccc3)cc2C(=O)N([C@@H](C)CO)C[C@H]1C,4
COc1ccccc1S(=O)(=O)N(C)C[C@H]1Oc2ncc(-c3ccc(C)cc3)cc2C(=O)N([C@@H](C)CO)C[C@@H]1C,-3
C[C@@H]1CN([C@@H](C)CO)S(=O)(=O)c2ccc(-c3cccnc3)cc2O[C@@H]1CN(C)Cc1ccccn1,2
C[C@H](CO)N1C[C@H](C)[C@H](CN(C)C(=O)c2ccncc2)Oc2cc(C#Cc3ccncc3)ccc2S1(=O)=O,1
CCS(=O)(=O)Nc1ccc2c(c1)C(=O)N(C)C[C@@H](OC)[C@H](C)CN(Cc1cccnc1)[C@H](C)CO2,0
CCCNC(=O)N(C)C[C@@H]1Oc2ncc(C#CCC(C)C)cc2C(=O)N([C@@H](C)CO)C[C@H]1C,2
